The source of these data is ChEMBL document CHEMBL3988442, “University of Dundee, Small-Polar-MMV Screening Library” (2021).

Holding throughout (design): scale not given: direction of the effect not stated beside the values
In test [1] the target is Protein translocase subunit SecA (Escherichia coli (strain K12)) (UniProt P10408). As to the kind of experiment: Assay to Identify E. coli SecA ATPase Inhibitors. In kind it is functional. Particulars: 30 µM.
Test [2] concerns the target T1, Ubiquitin-activating enzyme e1, putative (Leishmania donovani (strain BPK282A1)) (UniProt E9BSI1).
T1 sequence (whole entry): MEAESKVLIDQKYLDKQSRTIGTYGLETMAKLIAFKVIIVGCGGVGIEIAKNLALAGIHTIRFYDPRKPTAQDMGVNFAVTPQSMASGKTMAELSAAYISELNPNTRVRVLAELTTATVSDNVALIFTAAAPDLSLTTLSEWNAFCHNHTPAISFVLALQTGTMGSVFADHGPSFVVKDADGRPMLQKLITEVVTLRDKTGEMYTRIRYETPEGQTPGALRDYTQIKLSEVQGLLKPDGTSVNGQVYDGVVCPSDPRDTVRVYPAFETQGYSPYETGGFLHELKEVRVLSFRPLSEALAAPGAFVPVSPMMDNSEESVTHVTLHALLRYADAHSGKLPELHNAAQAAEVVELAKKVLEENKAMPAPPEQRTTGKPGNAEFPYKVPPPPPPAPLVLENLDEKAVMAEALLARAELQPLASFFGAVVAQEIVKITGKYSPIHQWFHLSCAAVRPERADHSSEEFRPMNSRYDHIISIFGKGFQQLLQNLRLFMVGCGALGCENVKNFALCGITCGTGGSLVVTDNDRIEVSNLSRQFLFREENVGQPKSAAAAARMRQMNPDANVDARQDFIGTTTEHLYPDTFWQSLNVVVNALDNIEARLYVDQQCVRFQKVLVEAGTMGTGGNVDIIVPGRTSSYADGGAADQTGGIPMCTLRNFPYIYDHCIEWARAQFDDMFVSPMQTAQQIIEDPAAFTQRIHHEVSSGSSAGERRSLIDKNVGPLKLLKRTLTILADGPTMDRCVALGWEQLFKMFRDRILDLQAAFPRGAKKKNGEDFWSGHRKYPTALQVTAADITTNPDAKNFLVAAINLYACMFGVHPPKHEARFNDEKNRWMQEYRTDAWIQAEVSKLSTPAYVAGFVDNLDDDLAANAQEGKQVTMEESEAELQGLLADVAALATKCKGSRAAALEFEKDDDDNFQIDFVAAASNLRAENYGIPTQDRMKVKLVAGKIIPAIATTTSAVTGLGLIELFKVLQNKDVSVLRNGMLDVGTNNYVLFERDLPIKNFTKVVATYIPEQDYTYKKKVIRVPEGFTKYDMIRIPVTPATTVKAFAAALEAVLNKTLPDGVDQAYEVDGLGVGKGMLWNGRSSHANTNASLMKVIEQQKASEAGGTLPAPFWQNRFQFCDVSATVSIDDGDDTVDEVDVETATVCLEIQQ
As to the kind of experiment: Leishmania donovani Ubiquitin Activating Enzyme (LdE1). Type of test: functional. Particulars: 30 µM.

The target in test [3] is AMP-activated protein kinase, AMPK (Homo sapiens) (UniProt P54646+O43741+P54619+Q9UGJ0+Q9Y478+Q13131+Q9UGI9). The experiment in a line: AMP-dependent Kinase enzyme assay. An in vitro enzyme assay that detects ADP turnover that is directly proportional to AMPK activity. This uses naive AMPK that is activated during the assay with MK-8722. Type of test: functional. Particulars: 30 µM.

The target in test [4] is Sialic acid-binding Ig-like lectin 9 (Homo sapiens) (UniProt Q9Y336). As to the kind of experiment: Hs-Siglec9 ALPHAscreen SOP 20170721. The conditions noted are these: 10 µM. In general terms: Alpha assays give light when donor and acceptor beads are brought close together.
The subject of test [5] is Trypanosoma cruzi. As to the kind of experiment: Trypanosoma cruzi phosphomannomutase and mannose-1-phosphate guanylyltransferase assay. In kind it is functional. Particulars: 10 µM.
The target in test [6] is T2, Arginase-2, mitochondrial (Homo sapiens) (UniProt P78540).
T2 sequence (whole entry): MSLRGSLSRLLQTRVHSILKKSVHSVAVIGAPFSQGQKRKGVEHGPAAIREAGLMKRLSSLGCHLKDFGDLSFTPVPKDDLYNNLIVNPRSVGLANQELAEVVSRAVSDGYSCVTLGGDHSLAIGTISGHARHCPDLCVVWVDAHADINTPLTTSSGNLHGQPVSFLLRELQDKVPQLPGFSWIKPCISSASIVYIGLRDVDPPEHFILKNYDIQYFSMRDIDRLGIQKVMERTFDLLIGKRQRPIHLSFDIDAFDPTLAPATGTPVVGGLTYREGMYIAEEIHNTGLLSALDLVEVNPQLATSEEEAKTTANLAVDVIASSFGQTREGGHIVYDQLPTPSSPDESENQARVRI
The experiment in a line: in vitro enzyme assay to detect the production of urea directly proportional to the activity of Arginase II. Note: in the data most compounds retested in dose-response had high values. Type of test: functional. Particulars: 33.3 µM.

Test [7] deals with T3, Proteasome subunit beta (Trypanosoma cruzi) (UniProt O96673).
T3 sequence (whole entry): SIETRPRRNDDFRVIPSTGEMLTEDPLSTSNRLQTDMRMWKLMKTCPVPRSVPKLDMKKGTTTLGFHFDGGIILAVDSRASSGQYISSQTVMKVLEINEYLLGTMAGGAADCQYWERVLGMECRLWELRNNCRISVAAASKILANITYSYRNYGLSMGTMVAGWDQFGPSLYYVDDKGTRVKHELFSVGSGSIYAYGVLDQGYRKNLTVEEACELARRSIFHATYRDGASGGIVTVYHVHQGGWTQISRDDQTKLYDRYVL
The experiment in a line: Trypanosoma cruzi proteasome chymotrypsin-like activity (TcProtChymo) assay. Note: in the data most compounds retested in dose-response had high values. Type of test: functional. The conditions noted are these: 9.37 µM.

Test [8] is filed under the species Homo sapiens. As to the kind of experiment: To identify inhibition of the IFN signalling (Jak-Stat) pathway via expression of an eGFP reporter gene under the control of an IFN-stimulated response element (ISRE) containing MxA promoter. In kind it is functional. The conditions noted are these: 30 µM. A general note: A reporter such as luciferase makes a cellular process visible.

The target in test [9] is T4, Tyrosyl-tRNA synthetase, putative (Trypanosoma cruzi (strain CL Brener)) (UniProt Q4DSP6).
T4 sequence (whole entry): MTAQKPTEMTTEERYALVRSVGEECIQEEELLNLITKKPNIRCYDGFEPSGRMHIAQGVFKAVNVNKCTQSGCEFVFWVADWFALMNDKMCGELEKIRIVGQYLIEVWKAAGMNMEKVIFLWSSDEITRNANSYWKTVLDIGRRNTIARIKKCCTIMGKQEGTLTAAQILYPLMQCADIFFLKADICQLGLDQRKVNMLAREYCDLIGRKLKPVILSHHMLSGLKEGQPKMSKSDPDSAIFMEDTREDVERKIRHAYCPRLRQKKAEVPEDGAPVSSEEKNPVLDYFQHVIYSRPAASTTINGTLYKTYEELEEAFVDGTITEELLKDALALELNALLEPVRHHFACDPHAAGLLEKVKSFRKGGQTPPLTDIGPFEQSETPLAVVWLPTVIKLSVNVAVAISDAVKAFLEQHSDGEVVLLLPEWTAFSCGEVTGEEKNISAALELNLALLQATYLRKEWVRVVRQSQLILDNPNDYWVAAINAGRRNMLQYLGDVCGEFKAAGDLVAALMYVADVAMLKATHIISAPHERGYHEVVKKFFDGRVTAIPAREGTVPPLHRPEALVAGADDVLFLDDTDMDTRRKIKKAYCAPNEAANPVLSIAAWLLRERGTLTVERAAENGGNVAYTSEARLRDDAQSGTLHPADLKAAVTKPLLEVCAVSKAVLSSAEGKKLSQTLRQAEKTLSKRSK
As to the kind of experiment: Trypanosoma cruzi tyrosyl tRNA synthetase (TcYRS) _High Tyrosine SOP. Note: in the data most compounds retested in dose-response had high values. Type of test: functional. Particulars: 30 µM.

For test [10], the target named is T4, Tyrosyl-tRNA synthetase, putative (Trypanosoma cruzi (strain CL Brener)). As to the kind of experiment: Trypanosoma cruzi tyrosyl tRNA synthetase (TcYRS) SOP. In kind it is functional. Particulars: 30 µM.
Test [11] addresses Chromo domain-containing protein 1 (Saccharomyces cerevisiae (strain ATCC 204508 / S288c) (Baker's yeast)) (UniProt P32657). The experiment in a line: ScCHD-1 Enzyme Inhibition Assay. Note: in the data most compounds retested in dose-response had high values. In kind it is functional. Particulars: 30 µM.

For some of these results: Entries with a potency or affinity are not part of this list.

Sequence of Chromo domain-containing protein 1 (Saccharomyces cerevisiae (strain ATCC 204508 / S288c) (Baker's yeast)) (P32657 whole entry, the tested form may be a part): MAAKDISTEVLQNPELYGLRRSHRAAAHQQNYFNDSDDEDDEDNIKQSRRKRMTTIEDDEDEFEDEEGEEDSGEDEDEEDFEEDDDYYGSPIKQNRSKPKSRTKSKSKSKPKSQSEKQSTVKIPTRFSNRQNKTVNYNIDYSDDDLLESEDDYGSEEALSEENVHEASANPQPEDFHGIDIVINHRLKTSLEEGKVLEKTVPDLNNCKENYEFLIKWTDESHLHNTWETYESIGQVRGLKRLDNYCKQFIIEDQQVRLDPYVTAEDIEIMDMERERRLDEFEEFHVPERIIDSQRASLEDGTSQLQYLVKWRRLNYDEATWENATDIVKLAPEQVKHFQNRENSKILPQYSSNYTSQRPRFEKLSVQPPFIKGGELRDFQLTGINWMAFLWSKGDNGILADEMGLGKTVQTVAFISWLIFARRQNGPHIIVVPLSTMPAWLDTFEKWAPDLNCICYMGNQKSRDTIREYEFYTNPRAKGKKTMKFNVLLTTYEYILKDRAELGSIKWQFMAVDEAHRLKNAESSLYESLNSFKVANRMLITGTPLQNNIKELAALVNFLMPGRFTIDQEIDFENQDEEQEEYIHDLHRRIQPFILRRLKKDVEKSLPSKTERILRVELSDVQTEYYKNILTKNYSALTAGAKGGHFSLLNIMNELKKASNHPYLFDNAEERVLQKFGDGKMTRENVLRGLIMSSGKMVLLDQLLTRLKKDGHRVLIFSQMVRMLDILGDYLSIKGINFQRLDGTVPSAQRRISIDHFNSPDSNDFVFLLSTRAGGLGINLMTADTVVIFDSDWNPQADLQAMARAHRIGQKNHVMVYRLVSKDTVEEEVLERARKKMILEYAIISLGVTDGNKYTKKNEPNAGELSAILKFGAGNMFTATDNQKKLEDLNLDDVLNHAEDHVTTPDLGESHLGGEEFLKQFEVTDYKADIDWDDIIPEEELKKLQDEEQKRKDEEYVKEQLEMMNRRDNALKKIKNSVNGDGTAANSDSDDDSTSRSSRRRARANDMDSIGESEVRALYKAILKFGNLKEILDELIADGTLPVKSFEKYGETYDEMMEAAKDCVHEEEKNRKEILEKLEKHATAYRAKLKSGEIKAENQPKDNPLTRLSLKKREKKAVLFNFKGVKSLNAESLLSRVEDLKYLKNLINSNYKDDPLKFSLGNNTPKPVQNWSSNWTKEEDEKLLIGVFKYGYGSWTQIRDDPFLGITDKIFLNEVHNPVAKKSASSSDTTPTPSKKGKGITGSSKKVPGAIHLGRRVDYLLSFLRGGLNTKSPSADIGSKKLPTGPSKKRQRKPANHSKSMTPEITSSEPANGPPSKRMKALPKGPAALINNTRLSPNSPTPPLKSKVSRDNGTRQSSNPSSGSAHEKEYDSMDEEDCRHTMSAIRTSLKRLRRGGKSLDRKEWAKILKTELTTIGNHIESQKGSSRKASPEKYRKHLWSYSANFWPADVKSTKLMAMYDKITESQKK
Sequence of Sialic acid-binding Ig-like lectin 9 (Homo sapiens) (Q9Y336 whole entry): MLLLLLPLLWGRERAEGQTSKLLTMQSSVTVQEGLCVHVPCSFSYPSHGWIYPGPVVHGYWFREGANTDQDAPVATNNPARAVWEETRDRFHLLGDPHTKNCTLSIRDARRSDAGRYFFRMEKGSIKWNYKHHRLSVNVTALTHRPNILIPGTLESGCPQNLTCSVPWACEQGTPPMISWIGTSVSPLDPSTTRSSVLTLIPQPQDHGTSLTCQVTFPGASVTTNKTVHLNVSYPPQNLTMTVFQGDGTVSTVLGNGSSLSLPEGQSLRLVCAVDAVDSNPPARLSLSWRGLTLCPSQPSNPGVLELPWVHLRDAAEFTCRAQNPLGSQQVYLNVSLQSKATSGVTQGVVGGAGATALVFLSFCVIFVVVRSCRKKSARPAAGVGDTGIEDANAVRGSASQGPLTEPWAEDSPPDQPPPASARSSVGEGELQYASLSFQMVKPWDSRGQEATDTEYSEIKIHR
Sequence of Protein translocase subunit SecA (Escherichia coli (strain K12)) (P10408 whole entry): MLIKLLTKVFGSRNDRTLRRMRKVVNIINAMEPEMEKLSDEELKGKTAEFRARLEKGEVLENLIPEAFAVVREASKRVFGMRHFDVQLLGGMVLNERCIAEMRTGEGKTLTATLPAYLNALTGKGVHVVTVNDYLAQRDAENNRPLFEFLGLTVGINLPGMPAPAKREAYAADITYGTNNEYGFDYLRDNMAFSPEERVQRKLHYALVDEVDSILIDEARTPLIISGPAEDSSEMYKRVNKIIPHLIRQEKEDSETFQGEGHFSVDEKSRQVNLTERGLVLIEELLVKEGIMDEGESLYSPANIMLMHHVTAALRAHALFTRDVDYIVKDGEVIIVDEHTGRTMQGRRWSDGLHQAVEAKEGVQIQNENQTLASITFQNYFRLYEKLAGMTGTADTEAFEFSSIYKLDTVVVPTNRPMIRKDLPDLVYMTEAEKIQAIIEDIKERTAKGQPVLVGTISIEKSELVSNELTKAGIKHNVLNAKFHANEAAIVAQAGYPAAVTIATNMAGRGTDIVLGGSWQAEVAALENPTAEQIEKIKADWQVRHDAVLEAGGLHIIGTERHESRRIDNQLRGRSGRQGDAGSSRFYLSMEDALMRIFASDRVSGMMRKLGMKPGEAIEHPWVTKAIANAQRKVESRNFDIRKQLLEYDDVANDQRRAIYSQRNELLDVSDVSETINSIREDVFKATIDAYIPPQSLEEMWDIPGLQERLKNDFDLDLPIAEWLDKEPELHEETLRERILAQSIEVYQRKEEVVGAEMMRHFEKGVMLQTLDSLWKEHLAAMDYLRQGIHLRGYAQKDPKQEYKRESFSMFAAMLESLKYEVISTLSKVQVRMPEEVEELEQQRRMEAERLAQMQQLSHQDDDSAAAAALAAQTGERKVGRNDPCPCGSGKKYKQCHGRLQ

Take `CCc1cnc(N2CCC3(CC2)CN(c2cccnc2)C(=O)CO3)nc1`: the Percent Effect in [1] was -5.43%; in [2] it was 0%; in test [3], 2.98%; in [4], -2.45%; in [5], -3.03%; in test [6], -4.78%. Further, the Percent Effect in [7] is 7.01%; in test [8], 26.6%; in test [9] it was -4.32%; in test [10], -7.69%; in test [11], 6.26%.

With `O=C(C1SCCc2sccc21)N1CCC(O)CC1` (stereo unspecified), the Percent Effect was -4.42% in [1]; -5.41% in test [2]; 2.06% in test [3]; 0.929% in [4]; -6.25% in [5]; 0.833% in [6]. In addition, the Percent Effect in test [7] was 6.34%; in test [8] it was 5.86%; in test [9], 5.94%; in test [10], 1.22%; in test [11], 1.03%.

Regarding `CNc1cc(N2CCCC2CNCc2ccc(Cl)o2)ncn1` (stereo unspecified), the Percent Effect in [1] is -6.85%; in test [2], 13.5%; in test [3], -2.54%; in test [4], 43.1%; in [5] it was 8.98%; in test [6], 16.2%. Further, the Percent Effect in test [7] worked out at 18.9%; in test [8], 22%; in test [9], 15.8%; in test [10], 23.2%; in [11], 89.7%.

In the case of `Cc1oc(-c2ccsc2)nc1CC(=O)NCCS(C)(=O)=O`, the Percent Effect in test [1] was -3.85%; in test [2], 5.2%; in [3], 2.35%; in [4], 5.36%; in [5], -2.26%; in [6], -4.14%. Besides, the Percent Effect was 9.48% in [7]; 3.37% in test [8]; -1.07% in test [9]; 6.17% in [10]; -2.55% in test [11].

Turning to `Cc1cc(C2CCCN2CC(=O)N(CCC#N)c2ccccc2F)on1` (stereo unspecified), the Percent Effect in test [1] is -2.04%; in test [2], 10.8%; in [3], -3.15%; in [4], 8.81%; in test [5], 4.18%; in [6], -4.99%. Also, the Percent Effect in test [7] was 19.4%; in test [8], 8.68%; in [9], 3.96%; in [10], 23.2%; in [11], -6.79%.

With `CCCc1cc(C(=O)N2CCCC(n3ccnc3C)C2)[nH]n1` (stereo unspecified), the Percent Effect in test [1] is -3.55%; in test [2], 5.06%; in [3] it was -3.54%; in [4] it was 9.52%; in [5], 3.87%; in [6] it was 3.04%. The Percent Effect is -7.94% in [7]; 15.5% in test [8]; 3.45% in test [9]; 11.4% in [10]; -1.51% in [11].

For the molecule `N#Cc1ccc(C(=O)N2CC[C@H]3[C@@H]2CCC(=O)N3c2cccnc2)cc1`, the Percent Effect is -4.52% in test [1]; 13.5% in test [2]; 3.21% in [3]; -7.6% in test [4]; -2.44% in test [5]; 3.5% in test [6]. In addition, the Percent Effect in test [7] was 18.3%; in test [8], -4.58%; in test [9] it was 1.08%; in test [10], 12.8%; in [11], -4.36%.

On to `CC(C)C(=O)N1CCN(Cc2csc(-c3ncccn3)n2)CC1`, for which the Percent Effect in test [1] is -3.04%; in test [2], 0%; in test [3] it was 9.34%; in [4] it was 3.09%; in test [5], 1.27%; in [6], 0%. Further, the Percent Effect was 11.4% in test [7]; 2.18% in test [8]; 4.25% in [9]; 10.4% in [10]; -1.19% in [11].

Regarding `Cc1nc(CN2CCCN(CCOc3cccc(C#N)c3)CC2)no1`, the Percent Effect in [1] is -0.969%; in test [2], 13.2%; in test [3] it was -4.74%; in test [4], -2.13%; in [5], -7.38%; in test [6] it was 3.24%. Also, the Percent Effect is 16.3% in test [7]; 7.6% in [8]; 6.4% in test [9]; 11.1% in [10]; -9.28% in [11].

Take `COC(=O)c1cccc(NC(=O)CN2CCN(S(C)(=O)=O)CC2)c1`: the Percent Effect in [1] was -1.95%; in [2] it was 16.2%; in [3] it was 0.0395%; in test [4] it was 18.7%; in [5], 2.64%; in [6], 25.6%. The Percent Effect was 15.4% in [7]; 0.655% in [8]; 4.3% in test [9]; 16.1% in test [10]; -4.76% in test [11].

As to `O=C(NC(Cc1ccsc1)c1nccs1)C1CCOCC1` (stereo unspecified), the Percent Effect was -2.92% in [1]; 9.46% in test [2]; 12.2% in test [3]; 0.886% in test [4]; -4.74% in test [5]; -0.232% in [6]. For the same molecule, the Percent Effect was found to be 3.12% in test [7]; 10.9% in [8]; 1.07% in test [9]; 9.09% in test [10]; 7.79% in test [11].
